# Laboratory results reported in paper PMC4336329 (PLoS ONE, 2015).
# The whole screen tested about 310,000 compounds, of which about 14,000 (4.5%) showed an effect of 50% or more. Effects have a minus sign here. The list comes from a sample in which strong results are over-represented; it also holds similar structures and randomly drawn compounds.
# Target: human ether-à-go-go-related gene (hERG) potassium channel (human, UniProt Q12809)
# Assay: primary screen, population patch clamp on CHO cells stably expressing hERG; higher = less effect of the substance
# 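Note: peak tail current of the secondary pulse compared with the same well before compound.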
# human ether-à-go-go-related gene (hERG) potassium channel, sequence (Q12809 whole entry, looked up): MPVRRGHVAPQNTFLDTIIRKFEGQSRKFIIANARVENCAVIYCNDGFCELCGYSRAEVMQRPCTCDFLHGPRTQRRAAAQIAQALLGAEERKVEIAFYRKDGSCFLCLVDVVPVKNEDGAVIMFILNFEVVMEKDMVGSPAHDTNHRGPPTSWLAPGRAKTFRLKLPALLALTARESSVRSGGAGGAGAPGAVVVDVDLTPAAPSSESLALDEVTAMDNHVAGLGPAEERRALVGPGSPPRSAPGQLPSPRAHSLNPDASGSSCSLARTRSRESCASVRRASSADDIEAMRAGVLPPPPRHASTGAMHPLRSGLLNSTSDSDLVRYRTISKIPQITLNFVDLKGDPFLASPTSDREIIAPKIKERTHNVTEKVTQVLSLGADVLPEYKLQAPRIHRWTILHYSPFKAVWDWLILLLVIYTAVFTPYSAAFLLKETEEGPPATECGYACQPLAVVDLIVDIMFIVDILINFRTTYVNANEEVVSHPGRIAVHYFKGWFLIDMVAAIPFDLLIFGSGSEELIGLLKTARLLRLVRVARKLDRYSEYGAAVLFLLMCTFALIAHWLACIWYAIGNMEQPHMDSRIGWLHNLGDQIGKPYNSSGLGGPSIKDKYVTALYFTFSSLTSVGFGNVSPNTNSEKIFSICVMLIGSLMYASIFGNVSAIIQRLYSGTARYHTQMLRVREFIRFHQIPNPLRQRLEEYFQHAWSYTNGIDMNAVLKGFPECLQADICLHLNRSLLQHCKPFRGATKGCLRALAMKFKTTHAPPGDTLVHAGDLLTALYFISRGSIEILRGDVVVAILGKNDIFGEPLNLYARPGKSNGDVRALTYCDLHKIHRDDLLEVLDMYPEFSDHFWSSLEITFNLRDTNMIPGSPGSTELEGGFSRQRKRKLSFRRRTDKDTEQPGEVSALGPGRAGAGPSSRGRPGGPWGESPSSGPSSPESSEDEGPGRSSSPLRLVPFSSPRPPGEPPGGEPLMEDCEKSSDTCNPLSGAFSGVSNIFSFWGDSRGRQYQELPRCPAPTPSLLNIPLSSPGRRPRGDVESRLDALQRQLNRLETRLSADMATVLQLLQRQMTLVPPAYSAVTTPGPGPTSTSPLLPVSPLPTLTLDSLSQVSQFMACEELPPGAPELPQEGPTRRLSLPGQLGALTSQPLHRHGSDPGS
row,SMILES,"hERG current change (%, negative = inhibition) at 10uM"
1,CCc1ccc(OCC(O)CN2CCC(CN3C(=O)c4cccc5cccc(c45)C3=O)CC2)cc1.Cl (centres unmarked),-41.1%
2,O=C(c1cccc(F)c1)N1CCN(c2cc(N3CCCCC3)c(F)cc2[N+](=O)[O-])CC1,0.466%
3,Cc1ccc(NC(=O)CCNC(=O)c2ccc([N+](=O)[O-])cc2)cc1S(=O)(=O)N(C)C,-66.9%
4,O=C(CCCOc1ccc(Cl)cc1)NCCc1ccccc1,5.77%
5,Cc1cc2ccccc2c(=O)n1CC(=O)NCc1ccco1,13.8%
6,O=C(Nc1ccccc1-c1nc2ccccc2[nH]c1=O)c1cccs1,2.16%
7,COc1ccc(N2CCN(C(c3cc(OC)ccc3OC)c3nnnn3CC3CCCO3)CC2)cc1.Cl (centres unmarked),-9.64%
8,CCOc1ccc(NC(=S)NN2C(C)CCCC2C)cc1 (centres unmarked),6.62%
9,OC(CNCc1ccccn1)c1ccccc1 (centres unmarked),-3.94%
10,Cc1ccccc1NC(=O)Cn1c(NCC(C)O)nc2ccccc21 (centres unmarked),-2.11%
11,CCC(=O)NC(NC(=S)Nc1ccc(S(N)(=O)=O)cc1)C(Cl)(Cl)Cl (centres unmarked),-1.3%
12,O=C(c1ccc(Cl)cc1)C1CCCN(Cc2ccc3c(c2)OCCO3)C1 (centres unmarked),-73.5%
13,CN(C)c1ccc(Nc2ncnc3ccc(Br)cc23)cc1,20.4%
14,Cn1c(O)c(N=NC(=O)Cn2c(C(F)(F)F)nc3ccccc32)c2ccccc21,6.02%
15,O=C(NNC(=S)NCc1ccccc1)c1ccc2c(c1)OCO2,8.77%
16,CN(C(=O)c1ccc(NC(=O)Cc2ccc(NC(=O)C3CCN(C(=O)C4CCCC4)CC3)cc2)cc1)C1CC1,22.8%
17,CC(NS(=O)(=O)c1ccc(Br)cc1)C(c1cccs1)N1CCN(C)CC1 (centres unmarked),-53.2%
18,CCOc1ccccc1-n1c(CN2CCN(C(=O)c3ccco3)CC2)nc2ccccc2c1=O,-26.2%
19,CCOc1ccc(-n2c(=O)cc(N3CCN(c4ccc(F)cc4)CC3)[nH]c2=O)cc1,9.15%

row,SMILES,"hERG current change (%, negative = inhibition) at 10uM"
1,COc1ccc(C(=O)CC(=O)C(=O)Nc2ccc(OC)c(Cl)c2)cc1,12.9%
2,NC(=O)Cn1c(=O)n(Cc2ccco2)c(=O)c2c3c(sc21)CCCCC3,5.2%
3,Br.CCCCn1c(=N)n(CC(=O)c2ccco2)c2ccccc21,-41.8%
4,COc1ccc(C(=O)N(C)CCCC2CCCC2)cc1OC1CCN(C(C)C)CC1,-68.4%
5,O=C(NCC1CCCO1)c1ccccc1NS(=O)(=O)c1cccs1 (centres unmarked),-5.56%
6,COc1ccc(OCC(=O)Nc2c(C(=O)N(CCN(C)C)Cc3ccco3)oc3ccccc23)cc1,-77%
7,CN(CCC#N)C(=O)c1cc2c(s1)-c1ccccc1SC2,-8.88%
8,Cl.Fc1ccc(C(c2nnnn2Cc2ccco2)N2CCN(C3CCCCC3)CC2)cc1 (centres unmarked),-65.6%
9,O=C(O)c1ccc(N2C(=O)CC(N3CCN(c4ccc(Cl)cc4)CC3)C2=O)cc1 (centres unmarked),6.79%
10,Cc1ccc(C(=O)OCc2cn(-c3ccccc3)nn2)cc1,-7.92%
11,CCN(CCCNC(=O)CSc1cc(=O)n(C)c2cc(Cl)ccc12)Cc1ccccc1,-58.8%
12,CCCc1nn(C)c2c1C(c1ccncc1)C(C#N)=C(N)O2 (centres unmarked),15.4%
13,N=C1c2ccccc2CN1c1ncccn1,-10.6%
14,[O-][n+]1c2cc(C(F)(F)F)ccc2c2n1CCN=C2c1ccc(Cl)cc1,-55.6%
15,CC(C)OC(=O)CSc1nnc2c(n1)[nH]c1ccc(F)cc12,8.22%
16,Cc1c(C)c2ccc(OC(C)C(=O)NC3CC(C)(C)NC(C)(C)C3)cc2oc1=O (centres unmarked),7.7%
17,O=C(CSc1nc(-c2ccccc2)cs1)N1CCc2ccccc21,3.61%
18,O=C(NCCc1ccc(OC(F)F)cc1)C1CC(=O)N(c2ccc3c(c2)OCCO3)C1 (centres unmarked),-47.6%
19,COc1ccccc1C(=O)Nc1c2c(nn1-c1ccc(Cl)cc1)CS(=O)(=O)C2,9.63%

row,SMILES,"hERG current change (%, negative = inhibition) at 10uM"
1,COCc1cc(=O)[nH]c(Nc2nc(C)c3cc(OC)ccc3n2)n1,7.05%
2,CCOC(=O)CC(NC(=O)Cc1ccccc1)c1ccccc1Cl (centres unmarked),1.83%
3,Cn1c(CN2CCN(c3cccc(Cl)c3)CC2)nc2ccccc21,-44.7%
4,CCOc1cc2c(cc1OCC)C(C(=O)O)C(c1cc(OC)c(OC)c(OC)c1)N(C)C2=O (centres unmarked),3.02%
5,CN(CC(=O)NC1CCCCC1)S(=O)(=O)c1ccc(Br)s1,20.1%
6,CCOC(=O)C1CCN(C(=O)COc2cc(C)c(Br)cc2C)CC1,-54.7%
7,NC(=O)CC(NC(=O)c1cccc(Br)c1)c1ccc(NC2CCC2)c([N+](=O)[O-])c1 (centres unmarked),-59.8%
8,OCCNC(=S)Nc1ccc2c(c1)OCCO2,9.32%
9,CC(C)CN(CC(C)C)C(=O)CN1C(=O)NC2(CCc3ccccc3C2)C1=O (centres unmarked),-8.61%
10,Br.N#Cc1ccc(OCC(=O)NN2Cc3ccccc3C2=N)cc1,4.14%
11,COc1ccc(NC(=O)c2ccc(Cl)nc2)cc1S(=O)(=O)N1CCOCC1,-10.5%
12,COc1ccc(-n2c(-c3ccc(Br)cc3)n[nH]c2=S)cc1,13.3%
13,COc1ccccc1Oc1coc2cc(OC(=O)N3CCOCC3)ccc2c1=O,-56.4%
14,CN1CCN(c2nc3c(c(=O)[nH]c(=O)n3C)n2CCSc2nnnn2-c2ccccc2)CC1,-17%
15,CC(C)CCN1CCN(C2CCN(c3ccccc3)CC2)CC1CCO (centres unmarked),-60.9%
16,CCCCc1cc(O)c(CCCC)c(O)c1,-34.1%
17,CCCCCC(=O)Nc1ccc2oc(-c3cccnc3)nc2c1,-6.74%
18,CC1CC(C)CN(C(=O)c2ccc3ccccc3c2)C1 (centres unmarked),-19.2%
